The source of these data is PubChem BioAssay (EPA / NIEHS).

For one assay, the system named is SRD5A2 (gene 6716). Briefly: CCTE_Deisenroth_5AR_NBTE_ratio: CCTE's 5alpha-reductase NanoBRET Target Engagement Assay - Ratio, Deisenroth Lab (AID 2284322; active = hit-call score of the fitted dose curve at least 0.9, where 1 is the maximum; inactive = score below 0.9). The settings on record: actives raise or lower the signal. Put shortly:
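Reverse-transfect HEK293T with pNLF1-C-SRD5A2, express 20 h. Pre-incubate cells with chemical 3 h (8-point series, 10 nM - 29.9 uM, duplicate). Add testosterone tracer, 2 h more. Add substrate/inhibitor, read donor and acceptor emission.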
A general note: In BRET a luciferase serves as donor, and the signal depends on an acceptor being close.

The test system of assay [1] is Brachyury (BRA) Protein Expression, Deisenroth Lab, TBXT (gene 6862). Kind of assay: CCTE_Deisenroth_DEVTOX-GLR_legacy_Bra: (Legacy) CCTE's DevTox GLR-Endo Assay Evaluation of Brachyury (BRA) Protein Expression, Deisenroth Lab (AID 2284329; active = hit-call score of the fitted dose curve at least 0.9, where 1 is the maximum; inactive = score below 0.9). In outline:
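RUES2-GLR human pluripotent cells are differentiated for 48 h and receive two chemical exposures 24 h apart, at 10 concentrations from 1 nM to 200 uM. Cells are fixed, nuclei stained and imaged. Bra+ cells are those with mean Bra intensity over 5x BMAD above the pluripotent control median, expressed as a percentage of cell count, after subtracting the 0.2% DMSO control median.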

Assay [2] in a line: CCTE_Deisenroth_DEVTOX-GLR_legacy_CellCount: (Legacy) Viability Assessment in CCTE's DevTox GLR-Endo Assay, Deisenroth Lab (AID 2284331; active = hit-call score of the fitted dose curve at least 0.9, where 1 is the maximum; inactive = score below 0.9). The settings on record: actives raise or lower the signal. In outline:
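Nuclei count by fluorescence high-content imaging (5 fields/well) after 48 h differentiation of RUES2-GLR cells. Two exposures, 24 h apart; 1 nM - 200 uM series; n=4. Bidirectional fit vs DMSO.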

Assay [3] concerns SRY-box transcription factor 17 (SOX17) Protein Expression, Deisenroth Lab, SOX17 (gene 64321). Briefly: CCTE_Deisenroth_DEVTOX-GLR_legacy_Sox17: (Legacy) CCTE's DevTox GLR-Endo Assay Evaluation of SRY-box transcription factor 17 (SOX17) Protein Expression, Deisenroth Lab (AID 2284341; active = hit-call score of the fitted dose curve at least 0.9, where 1 is the maximum; inactive = score below 0.9). The settings on record: actives raise or lower the signal. In outline:
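RUES2-GLR human pluripotent cells, seeded 24 h, then differentiated 48 h in defined media with two chemical exposures 24 h apart (1 nM - 200 uM, 10 points). Sox17+ fraction from high-content fluorescence imaging; bidirectional fit versus 0.2% DMSO.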

The subject of assay [4] is SRY-box transcription factor 2 (SOX2) Protein Expression, Deisenroth Lab, SOX2 (gene 6657). Briefly: CCTE_Deisenroth_DEVTOX-GLR_legacy_Sox2: (Legacy) CCTE's DevTox GLR-Endo Assay Evaluation of SRY-box transcription factor 2 (SOX2) Protein Expression, Deisenroth Lab (AID 2284346; active = hit-call score of the fitted dose curve at least 0.9, where 1 is the maximum; inactive = score below 0.9). In outline:
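RUES2-GLR human pluripotent cells were differentiated for 48 h with two chemical doses 24 h apart, over 1 nM-200 uM. Sox2+ cells were those above 5x BMAD of the endoderm-control median; percent Sox2+ minus the 0.2% DMSO median was used, from n=4 replicates.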

The test system is the same in assay [5]. Kind of assay: CCTE_Deisenroth_DEVTOX-GLR_Endo_SOX2: CCTE's DevTox GLR-Endo Assay Evaluation of SRY-box transcription factor 2 (SOX2) Protein Expression, Deisenroth Lab (AID 2284412). Put shortly:
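RUES2-GLR human pluripotent cells were seeded 24 h, then differentiated 48 h with two chemical exposures 24 h apart. Cells were fixed, nuclei stained and imaged by high-content microscopy. Endpoint is %SOX2+ cells over cell count, minus 0.2% DMSO control; 10-point series 1 nM–200 uM.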

The nature of assay [6]: IUF_NPC1_cytotoxicity_72hr: Cytotoxicity Assessment at 72 hours in the Leibniz Research Institute for Environmental Medicine (IUF) Neural Progenitor Cell Proliferation Assay (NPC1) (AID 2284332).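 Also: rising LDH signal means more cytotoxicity.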 In outline: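 hNPC spheres (fetal brain, gestational week 16-19) grown under proliferative EGF/FGF conditions, pH 7.2-7.6, were treated continuously for 72 h. Cytotoxicity came from LDH-coupled resazurin fluorescence in each well's supernatant.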

The nature of assay [7]: CCTE_Mundy_HCI_iCellGluta_NOG_NeuronCount: CCTE's Neurite Outgrowth Assay in iCellGluta cells for Neuron Count, Mundy Lab (AID 2284340).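 Also: cells fixed about 48 h after compound addition.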 Put shortly:
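Neuron count read by automated high-content imaging of Hoechst 33342 and betaIII-tubulin/Alexa Fluor-488 labelling in human iPSC glutamatergic neurons. Activity fitted relative to DMSO.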

Assay [8] can be described thus: CCTE_Mundy_HCI_iCellGluta_NOG_NeuriteCount: CCTE's Neurite Outgrowth Assay in iCellGluta cells for Neurite Count, Mundy Lab (AID 2284342).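 Also: chemical exposure about 48 hours starting 2 hours after plating.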
Another assay deals with SERPINA7 (gene 6906). Kind of assay: CCTE_GLTED_hTBG: CCTE's human Thyroxine-binding Globulin (TBG) Inhibition Assay, Great Lakes Toxicology and Ecology Division (GLTED) Lab (AID 2284343).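 Also: active chemicals lower fluorescence versus DMSO baseline by displacing probe.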 In outline: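 Measures how far test chemicals displace ANSA bound to purified human TBG. The read-out is fluorescence at 380 nm excitation and 475 nm emission, taken after 2 h of incubation.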

The nature of assay [9]: VALA_MIGHUV1_ScratchOnly_WoundArea: VALA Sciences human Umbilical Vein Endothelial Cell Migration (MIGHUV) Assay, Area of Scratch Wound Inhibited Recovery (AID 2284336). Put shortly:
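HUVEC monolayers (9000 cells/well) were scratched after 24 h, dosed within 30 min (six concentrations, triplicate, 0.1% DMSO), allowed 24 h recovery, then fixed. Hoechst-stained nuclei in the wound imaged; cytochalasin D as reference.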

Assay [10] in a line: VALA_TUBHUV_Agonist_TubuleLength: VALA Sciences human Umbilical Vein Endothelial Tubule Formation (TUBHUV) Agonism Assay (AID 2284337). Put shortly: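 HUVEC co-cultured with fibroblasts (1:3) 3 days in 10 ng/ml VEGF, then 3 days with compound plus VEGF; 0.1 % DMSO neutral control. Fixed, nuclear and CD31 stained; tubule length by fluorescence imaging.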
The nature of assay [11]: VALA_TUBIPS_Agonist_CellCount: Viability Assessment in the VALA Sciences human iPS-derived Endothelial Tubule Formation (TUBIPS) Agonism Assay (AID 2284338). Here is the method:
VALA_TUBIPS_Agonist is a cell-based, multiplexed assay that uses human iPS-derived endothelial cells (iPSC). Measurements were taken 72 hours after chemical dosing in a 96-well plate.VALA_TUBIPS_Agonist_CellCount is the one of two assay components measured from the VALA_TUBIPS_Agonist assay. It is designed to make measurements of viability, a form of viability reporter, as detected with fluorescence intensity signals by HCS Fluorescent Imaging technology. Data from the assay component VALA_TUBIPS_Agonist_CellCount was analyzed at the endpoint, VALA_TUBIPS_Agonist_CellCount, in the positive analysis fitting direction relative to DMSO as the negative control and baseline of activity. Using a type of viability reporter, loss-of-signal activity can be used to understand viability. To generalize the intended target to other relatable targets, this assay endpoint is annotated to the cell cycle intended target family, where the subfamily is cell count.
This HUVEC-HDF assay was designed to detect chemical suppression of tubulogenesis, i.e. antagonism. To measure tubulogenesis antagonism, HUVEC cells were co-cultured with HDF cells at a 1:3 ratio for 3-days in 10 ng/ml VEGF (i.e., favorable conditions with growth factors), then changed to assay medium containing 10 ng/ml VEGF and ToxCast compounds for an additional 3-day period. […]

A short description of assay [12]: CCTE_Padilla_ZF_Score.General: CCTE's 144 Hour Post-fertilization zebrafish Assay Score for General Malformation, Padilla Lab (AID 2284411; active = hit-call score of the fitted dose curve at least 0.9, where 1 is the maximum; inactive = score below 0.9). In outline: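 Wild-type zebrafish embryos were plated singly at 6-8 hpf in 10% Hanks' and exposed in sealed wells at 26C until rinsed on 5 dpf. At 6 dpf two blinded assessors scored mortality, hatching and malformations by stereomicroscopy; gain-of-signal versus DMSO.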

Where “and” joins values, the source holds several entries; their conditions need not be identical. Equal entries are not always repeated. Results filed as inconclusive are left out. Calls of active or inactive are those of the source. The calls were made as follows, unless noted: active = hit-call score of the fitted dose curve at least 0.9, where 1 is the maximum; inconclusive = response in the unintended direction; inactive = score below 0.9.

With `CC(=Cc1ccccc1)[N+](=O)[O-]`, the outcome with SRD5A2 (gene 6716) was inactive.

As usually defined, the AC50 is the concentration at which the activity in the assay is half-maximal. Consider `NC(=O)c1ccc(N)nc1`, for which the AC50 is 24.1 µM (active) in assay [1]; 30.6 µM (active) in assay [2]; 21 µM (active) in assay [3]; 52.9 µM (active) in [4]; 71.1 µM (active) in assay [5].

Take `OC(Cc1ccccc1Cl)(Cn1[nH]cnc1=S)C1(Cl)CC1` (centres undefined): the outcome in [6] and in [8] was inactive. Moreover, in assay [7], the AC50 is 50 µM (active).

For `CCC[CH2][Sn]([Cl])([Cl])[CH2]CCC`, in the assay on SRD5A2 (gene 6716), the AC50 was 13 µM (active).

Turning to `O=[N+]([O-])c1ccccc1O`, the concentration at half-maximal activity (AC50) with SRD5A2 (gene 6716) is 50 µM (active).

With `CCOP(=S)(OCC)O/N=C(\C#N)c1ccccc1`, the figures for the AC50 in the assay on SRD5A2 (gene 6716) and in the assay with SERPINA7 (gene 6906) were 20.1 µM (active) and 20.6 µM (active), respectively.

`CC1(C)[C@H](C(=O)O[C@H](C#N)c2cccc(Oc3ccccc3)c2)[C@@H]1/C=C(\Cl)C(F)(F)F`: the compound was called inactive in [6], in assay [7] and in assay [8].

Consider `CS(=O)(=O)c1ccc(C(=O)C2C(=O)CCCC2=O)c(Cl)c1COCC(F)(F)F`, for which the result in [6] and in assay [7] was inactive. In addition, in assay [8], the AC50 was 25.3 µM (active).

Consider `Cc1ccccc1OP(=O)(Oc1ccccc1C)Oc1ccccc1C`, for which the half-maximal activity concentration (AC50) in assay [7] is 13.5 µM (active); in assay [8], 12.5 µM (active).

Consider `O=c1nc(O)n(Cl)c(=O)n1Cl`, for which the result in the assay with SRD5A2 (gene 6716) was inactive.

In the case of `Cc1cc(C(F)(C(F)(F)F)C(F)(F)F)ccc1NC(=O)c1cccc(I)c1C(=O)NC(C)(C)CS(C)(=O)=O`, the compound was classed as inactive in [6], in assay [7] and in assay [8].

With `CCCCCCCCCCCCc1cccc(S(=O)(=O)O)c1`, the concentration at half-maximal activity (AC50) with SERPINA7 (gene 6906) was 22.2 µM (active).

For the compound `CNC(=O)CSP(=O)(OC)OC`, the result in assay [6] was inactive.

With `O=c1[nH]c(=O)n(Cl)c(=O)n1Cl`, in the assay with SRD5A2 (gene 6716), the result was inactive.

In the case of `O=S1OC[C@@H]2[C@H](CO1)[C@]1(Cl)C(Cl)=C(Cl)[C@@]2(Cl)C1(Cl)Cl` (some centres undefined), in assay [6], the result was inactive.

With `Nc1ccc(N)cc1`, the half-maximal activity concentration (AC50) with SERPINA7 (gene 6906) is 20.3 µM (active).

On to `Nc1ncn[nH]1`, for which the compound was classed as inactive in assay [9], in assay [10] and in assay [11].

For `O=S1(=O)OC(c2cc(Br)c(O)c(Br)c2)(c2cc(Br)c(O)c(Br)c2)c2ccccc21`, the AC50 was 4.66 µM (active) with SRD5A2 (gene 6716) and 7.4 µM (active) in the assay on SERPINA7 (gene 6906).

For the compound `N#CCCC(Br)(C#N)CBr` (centres undefined), the half-maximal activity concentration (AC50) in the assay with SRD5A2 (gene 6716) is 69.9 µM (active).

`CCOCn1c(-c2ccc(Cl)cc2)c(C#N)c(Br)c1C(F)(F)F`: the AC50 in [6] is 50.4 µM (active); in [7] it was 27.1 µM (active); in assay [8], 21.3 µM (active); in the assay on SERPINA7 (gene 6906), 2.12 µM (active).

As for `CCCCCCCCCCCCOS(=O)(=O)O`, the concentration at half-maximal activity (AC50) with SERPINA7 (gene 6906) was 37.2 µM (active) and 56.4 µM (active).

In the case of `CCOP(=O)(OCC)SCCSCC`, the outcome in [12] was inactive.

Turning to `O=C(NC(=O)c1c(F)cccc1F)Nc1cc(Cl)c(OC(F)(F)C(F)C(F)(F)F)cc1Cl` (centres undefined), the AC50 with SERPINA7 (gene 6906) was 19.5 µM (active).

For the compound `CCCSP(=S)(OCC)Oc1ccc(SC)cc1` (centres undefined), the AC50 with SERPINA7 (gene 6906) is 1.52 µM (active).
